About 79,000 compounds went through this panel and 15% of them were active in at least one assay; those are over-represented in the sample as a whole. A number with no mark means an inactive call. The source made the active and inactive calls. No stated cut-off is given here; in the data, active means growth inhibition above about 70%; inactive means the rest.
How the values were obtained:
[1] = NCI Yeast Anticancer Drug Screen. Data for the rad50 strain (AID 155);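 further: 0% = growth of vehicle-only cultures of the same strain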; conditions: S. cerevisiae rad50 strain growth inhibition, hits give high values
Method in brief: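 Vehicle-treated cultures provide the reference for the growth inhibition reported for compound-exposed, repair-deficient yeast.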

[2] = NCI Yeast Anticancer Drug Screen. Data for the mec2-1 strain (AID 157); conditions: S. cerevisiae mec2-1 strain, hits give high values
Method in brief: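 Yeast mec2-1 mutant treated with compound. Readout: growth inhibition vs vehicle controls.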

[3] = NCI Yeast Anticancer Drug Screen. Data for the sgs1 mgt1 strain (AID 161);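 further: 0% = growth of cultures given vehicle only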; conditions: S. cerevisiae sgs1 mgt1 strain, hits give high values
Method in brief: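 Inhibition of yeast growth, normalised to vehicle-treated controls, is reported for a strain bearing genetic alterations in DNA damage repair.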

[4] = NCI Yeast Anticancer Drug Screen. Data for the cln2 rad14 strain (AID 165);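 further: 0% = growth equal to vehicle treated cultures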; conditions: S. cerevisiae cln2 rad14 strain, hits give high values
Method in brief: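 cln2 rad14 yeast strain; compound exposure; growth inhibition read vs vehicle controls.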

[5] = NCI Yeast Anticancer Drug Screen. Data for the bub3 strain (AID 167); conditions: S. cerevisiae bub3 mutant strain, hits give high values
Method in brief: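 Mutant yeast screening strain plus compound; vehicle-treated cultures serve as the 0% inhibition reference.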

[6] = NCI Yeast Anticancer Drug Screen. Data for the mlh1 rad18 strain (AID 175); conditions: S. cerevisiae mlh1 rad18 strain growth inhibition, hits give high values
Method in brief: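 Yeast w/ defined DNA-repair lesions; compound exposure; growth vs vehicle controls → % inhibition.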

[7] = at 5.0 µM (retest, dose inferred, filed as 0.5)
[8] = at 50.0 µM (retest, dose inferred, filed as 5.0)

SMILES	growth inhibition [1, 7]	growth inhibition [1, 8]	growth inhibition ([1]; at 50.0 µM)	growth inhibition [2, 7]	growth inhibition [2, 8]	growth inhibition ([2]; at 50.0 µM)	growth inhibition [3, 7]	growth inhibition [3, 8]	growth inhibition ([3]; at 50.0 µM)	growth inhibition [4, 7]	growth inhibition [4, 8]	growth inhibition ([4]; at 50.0 µM)	growth inhibition [5, 7]	growth inhibition [5, 8]	growth inhibition ([5]; at 50.0 µM)	growth inhibition [6, 7]	growth inhibition [6, 8]	growth inhibition ([6]; at 50.0 µM)
CC(=O)[O-].[Mn+3].[O-]c1ccc(Cl)cc1C=NCCN=Cc1cc(Cl)ccc1[O-]	-2%	92% (active)	98.8% (active)	-3%	66%	98.5% (active)	6%	87% (active)	98.6% (active)	8%	89% (active)	89.2% (active)	16%	98% (active)	98.2% (active)	-1%	93% (active)	98.6% (active)
CCCC/C=C1\CCC(CN2CCOCC2)C1=O (configuration not stated)	56%	100% (active)	90.5% (active)	39%	100% (active)	92.8% (active)	43%	100% (active)	91.4% (active)	44%	98% (active)	90.8% (active)	69%	100% (active)	91.2% (active)	61%	98% (active)	90.7% (active)
Nc1ccccc1O	26%	58%	55.8%	17%	37%	35%	17%	40%	51.1%	15%	30%	8.3%	54%	77% (active)	71% (active)	45%	77% (active)	73.2% (active)
O=c1c2cc(Cl)ccc2[nH]c2cc(O)cc(O)c12	-18%	25%	70.5% (active)	-43%	3%	-12.4%	-9%	11%	21.5%	-15%	16%	11.9%	-13%	39%	15.1%	-20%	45%	15.9%
C=CCCCCn1c2ccccc2c2c(C)c3c[n+](C)ccc3c(C)c21	99% (active)	99% (active)	89.7% (active)	99% (active)	99% (active)	91.8% (active)	97% (active)	97% (active)	90.3% (active)	100% (active)	100% (active)	90.7% (active)	98% (active)	98% (active)	91.4% (active)	98% (active)	98% (active)	88.8% (active)
O=C(Nc1ccccc1C(=O)NC(=O)c1ccccc1NC(=O)c1ccccc1)c1ccccc1	-4%	99% (active)	58.9%	10%	99% (active)	57.5%	-2%	99% (active)	54.8%	4%	99% (active)	40.8%	-1%	99% (active)	46.1%	5%	99% (active)	63.5%
c1ccc([P+](C[P+](c2ccccc2)(c2ccccc2)c2ccccc2)(c2ccccc2)c2ccccc2)cc1	98% (active)	99% (active)	47.4%	98% (active)	100% (active)	99.5% (active)	98% (active)	99% (active)	58.4%	97% (active)	99% (active)	99.4% (active)	98% (active)	99% (active)	99.7% (active)	98% (active)	99% (active)	99.5% (active)
COC1OC(=O)CC1C1CC=C2C3CCC4CC(O)CCC4(C)C3CCC21C (configuration not stated)	1%	44%	83.3% (active)	3%	85% (active)	74.4% (active)	-22%	86% (active)	95% (active)	-8%	77% (active)	62.6%	-9%	73% (active)	64.8%	-5%	92% (active)	88.4% (active)
Cc1nnc(NS(=O)(=O)c2ccc(N=Nc3cc(N=Nc4ccc(S(=O)(=O)Nc5nnc(C)s5)cc4)c4c(NC(=O)C(Cl)Cl)cccc4c3OC(=O)C(Cl)Cl)cc2)s1 (tested in a mixture with another compound)	90% (active)	-11%	51.8%	92% (active)	24%	53.6%	89% (active)	-9%	69.5%	90% (active)	6%	65.8%	91% (active)	-3%	58.2%	80% (active)	-44%	79.5% (active)
C=C(CSCCCCCCCCCCCC)C(=O)O	98% (active)	97% (active)	98.5% (active)	99% (active)	98% (active)	98.9% (active)	98% (active)	97% (active)	98.5% (active)	98% (active)	96% (active)	94.3% (active)	98% (active)	96% (active)	99.3% (active)	99% (active)	97% (active)	96.7% (active)
Cc1cccc(Cc2cccc(Cl)c2)c1O	-1%	95% (active)	99.3% (active)	-1%	98% (active)	99.8% (active)	3%	89% (active)	99.6% (active)	-4%	90% (active)	99% (active)	-9%	94% (active)	99.1% (active)	8%	96% (active)	98.9% (active)
CCCCCCCCCCCC(C)N (configuration not stated)	15%	83% (active)	99% (active)	4%	78% (active)	99.5% (active)	4%	91% (active)	98.7% (active)	12%	25%	98% (active)	11%	86% (active)	99.2% (active)	2%	74% (active)	98.1% (active)
Nc1nc(=Nc2ccccc2)ss1	-12%	99% (active)	84.8% (active)	6%	100% (active)	71.1% (active)	0%	99% (active)	86.5% (active)	-7%	99% (active)	45.4%	-11%	100% (active)	57.5%	12%	99% (active)	78.7% (active)
NNc1cccc(C(F)(F)F)c1	19%	90% (active)	83.7% (active)	-41%	54%	79.5% (active)	-16%	28%	88.5% (active)	13%	55%	50.1%	-1%	97% (active)	88% (active)	34%	93% (active)	83.5% (active)
CSc1nnc(CCC(=O)Nc2c(C)cccc2C(C)(C)C)o1	-5%	1%	-2.5%	1%	4%	27.8%	-14%	25%	10.9%	4%	7%	49.6%	7%	7%	0.65%	-9%	-3%	1.65%
C(/Cc1ccc2c(c1)OCO2)=N\NC1=NCCCCN1	-3%	-18%	15.7%	-3%	-5%	-7.25%	-2%	-15%	-16.2%	0%	-17%	28.8%	-1%	-20%	3.2%	0%	-18%	-6.5%
Cc1c2ccncc2cc2c1sc1ccncc12	97% (active)	97% (active)	91.2% (active)	95% (active)	97% (active)	93% (active)	94% (active)	99% (active)	91.2% (active)	87% (active)	98% (active)	90.5% (active)	96% (active)	98% (active)	89.5% (active)	96% (active)	97% (active)	89.3% (active)
CCOC(=O)/C=C1/C(=O)OC2C1OC1OC(C)(C)OC12 (configuration not stated)	9%	99% (active)	6.3%	16%	100% (active)	34.8%	-5%	100% (active)	57%	37%	100% (active)	-15.1%	33%	100% (active)	26.1%	7%	99% (active)	54.8%
COc1ccc(Cc2ccc3c(C)cc(Cl)nc3c2)cc1	1%	74% (active)	77% (active)	-8%	87% (active)	67.8%	-5%	96% (active)	87% (active)	1%	29%	31.6%	10%	78% (active)	89% (active)	0%	93% (active)	86.3% (active)
